Measurements as given in PubChem BioAssay AID1778 (Sanford-Burnham Center for Chemical Genomics, 2009).
“And” between values parts separate entries of the source, which are not always exact repeats. Identical values can stand only once. Hit rate of the full screen: of about 290,000 compounds, about 260 (0.09%) were called active. No stated cut-off is given here; in the data, active means inhibition above about 50%; inactive means the rest. Many of the other results were omitted from the sample, so actives are more common in it than they were. Potency and affinity values are given separately.

Target: Kappa-type opioid receptor (Homo sapiens) (UniProt P41145)
Sequence (P41145 whole entry, looked up): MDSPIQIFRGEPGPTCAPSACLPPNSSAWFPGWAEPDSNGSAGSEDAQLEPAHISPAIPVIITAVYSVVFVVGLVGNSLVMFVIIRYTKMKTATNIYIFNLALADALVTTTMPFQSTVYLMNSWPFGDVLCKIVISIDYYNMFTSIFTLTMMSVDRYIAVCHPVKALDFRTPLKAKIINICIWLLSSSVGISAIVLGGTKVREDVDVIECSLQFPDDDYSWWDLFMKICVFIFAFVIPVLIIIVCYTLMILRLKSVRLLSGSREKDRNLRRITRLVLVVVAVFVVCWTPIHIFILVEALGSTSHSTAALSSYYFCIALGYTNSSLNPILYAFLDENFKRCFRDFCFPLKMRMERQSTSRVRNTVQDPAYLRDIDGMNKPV
Assay: KOR antagonists, beta-arrestin recruitment, cell-based, luminescence, uHTS (AID 1778)
Settings: antagonist mode, active compounds read high; at 10 µM unless noted

SMILES	inhibition
COc1ccc(NC(=O)C(Cl)=C(Cl)Cl)cn1	8% (inactive)
Cc1c(C(=O)Nc2ccc3c(c2)OCO3)oc2ccccc12	-1.2% (inactive)
COc1ccc(OCCSc2nnc(C)n2-c2ccccc2)cc1	-14.2% (inactive)
CC1SCC(NC(=O)c2cccc(Cl)c2)CS1 (stereo not drawn)	-29.1% (inactive)
Cc1ccc(C(=O)N/C(=C\c2ccc(F)cc2)C(=O)NCCCn2ccnc2)cc1	21.6% (inactive)
CCOC(=O)C1CCN(S(=O)(=O)c2cc(C(=O)N3CCCCC3)ccc2OC)CC1	2.3% (inactive)
O=C(Nc1ccc(C(F)(F)F)cc1)c1ccc2ncsc2c1	-15.9% (inactive)
COCc1nnc(NC(=O)c2ccc(NC(C)=O)cc2)s1	21% (inactive)
C/C(=N\NC(=O)c1nnn(-c2nonc2N)c1-c1ccc2c(c1)OCO2)c1cccs1	-7.9% (inactive)
COc1ccc(NS(=O)(=O)c2cc(NC(=O)c3cccnc3Cl)ccc2N2CCCC2)cc1	37.4% (inactive)
Cc1ccc(NC(=O)c2cc(N3C(=O)C=CC3=O)ccc2N2CCOCC2)cc1Cl	-45.3% (inactive)
Oc1c(CN2CCc3ccccc3C2)cc(Cl)c2cccnc12	-4% (inactive)
C/C(=N\NC(=O)c1c[nH]c2ccccc12)c1ccccn1	21.4% (inactive)
C/C(=N\Nc1nc(-c2ccccn2)nc2ccccc12)c1ccc(F)cc1	31.6% (inactive)
O=S(=O)(O)c1cccc2c(N=Nc3ccc(O)c4ncccc34)cccc12	-7.2% (inactive)
COc1ccccc1/C=N/N1C(=O)c2cccc3cccc(c23)C1=O	-44.5% (inactive)
O=C(NCc1ccco1)c1cccc(C(F)(F)F)c1	-35.4% [at 20 µM] (inactive)
COc1cc(Br)cc(-c2nc3c(c(=O)[nH]c(=O)n3Cc3ccccc3)n2C)c1O	7.6% (inactive)
Nc1cc(=O)[nH]c(SCC(=O)Nc2cc([N+](=O)[O-])ccc2Cl)n1	15.1% (inactive)
NS(=O)(=O)c1ccc(CCNC(=O)CSc2nc3ccsc3c(=O)n2CCCCC(=O)O)cc1	3% (inactive)
O=C(Cn1c(=O)c2cccn2c2cccnc21)NCCCN1CCN(c2ccc(F)cc2)CC1	-19.4% (inactive)
O=C(Nc1ccc(OC(F)(F)F)cc1)c1ccc2ccccc2n1	-27.1% (inactive)
CCC(C(=O)OC)n1cnc2c(nnn2-c2ccccc2)c1=O (stereo not drawn)	-16.1% [at 20 µM] (inactive)
O=C1CNC(=S)N1c1nc2ccccc2s1	18.9% (inactive)

SMILES	inhibition
CCCC(=O)OCCNc1cc(Sc2nc3ccccc3[nH]2)c2nonc2c1[N+](=O)[O-]	49.9% (inactive)
CCOC(=O)c1c(CN2CCCCC2)n(C)c2ccc(OC)c(S(=O)(=O)c3ccccc3)c12	4.2% (inactive)
CCCOCn1cc(F)c(=O)[nH]c1=O	20.7% (inactive)
CCCCN(Cc1cc2cc(OC)ccc2[nH]c1=O)S(=O)(=O)c1ccc(C)cc1	-44.3% [at 20 µM] (inactive)
CC(=O)Nc1cccc(NC(=O)COc2nncc3ccccc23)c1	13.2% (inactive)
O=C(c1cccs1)N(C(=O)c1cccs1)c1ccc(Br)cn1	-21.5% (inactive)
Cc1ccc(C(=O)N[C@@H](C)CN2C3=NC[C@H](C(C)C)N3C[C@H]2Cc2ccc(O)cc2)cc1Br	19.2% (inactive)
Oc1ccc(Nc2ccnc3cc(Cl)ccc23)cc1	25.2% (inactive)
O=C(Nc1cccc([N+](=O)[O-])c1)c1ccccc1	2.6% (inactive)
CCOCCCNC(=O)c1cc(=O)n(Cc2cccc(C)c2)c2ccccc12	3.1% (inactive)
Cc1ccc2ccc3ccc(C)nc3c2n1	-8.8% [at 20 µM] (inactive)
Oc1c(C(c2ccccn2)N2CCCCC2)cc(Cl)c2cccnc12 (stereo not drawn)	-6.4% (inactive)
Cn1c(CNC(=O)c2ccccc2F)nnc1SCC(=O)NCc1ccccc1	-10.1% (inactive)
O=C(NNC(=O)C12CC3CC(CC(C3)C1)C2)c1cnccn1	27.4% (inactive)
N=C1SC(c2ccccc2)C(=O)N1c1ncc(Cc2ccccc2Cl)s1 (stereo not drawn)	26.7% (inactive)
CCCC(=O)OCCNc1cc(SCCC(=O)OC)c2nonc2c1[N+](=O)[O-]	-12.2% (inactive)
Cc1nc2cncc(Br)c2n1C	-11.9% (inactive)
O=C(Nc1nnc(C2=COCCO2)o1)c1ccc(Cc2ccccc2)cc1	-22.6% [at 20 µM] (inactive)
Cc1nc2scc(-c3ccccc3)c2c(=O)n1N	-2.3% (inactive)
Clc1ccc(SCc2cn3cccnc3n2)cc1	-15.8% (inactive)
Cc1nc2c(-c3ccc(Cl)cc3)c(C)[nH]n2c(=O)c1Cc1ccccc1	51% (active)
O=C(c1cc(F)ccc1F)C1CCCN(C(=O)CCCN2CCCCC2=O)C1 (stereo not drawn)	20.7% (inactive)
Cc1ccnc(NC(=O)CCC(=O)N(CC(=O)NC2CCCCC2)CC2CCCO2)c1 (stereo not drawn)	11% (inactive)
O=[N+]([O-])c1ccc(Nc2ccccc2)c2nonc12	7.5% (inactive)

SMILES	inhibition
Cc1ccnc(NC(=O)c2sc3cc(Cl)ccc3c2Cl)c1	9.3% (inactive)
Cc1ccc(NC(=O)c2ccc(Nc3c([N+](=O)[O-])cc([N+](=O)[O-])cc3[N+](=O)[O-])cc2)cc1	1.3% (inactive)
Cc1onc(-c2ccccc2)c1C(=O)N=C(N)c1ccc(C(F)(F)F)cc1	19.1% (inactive)
CC(C)N(C(=O)COC(=O)c1ccccc1C(=O)c1ccc(Cl)c([N+](=O)[O-])c1)C(C)C	24.3% (inactive)
O=C(Nc1nnc(-c2cccs2)o1)c1cccc(C(F)(F)F)c1	100% (active)
Oc1ccc2ccccc2c1N=Nc1ccc(F)cc1	6.7% (inactive) and 41.7% (inactive)
COc1ccc(CSc2cccc3cccnc23)cc1[N+](=O)[O-]	-30.5% (inactive)
O=C(Nc1nc2ccc(S(=O)(=O)N3CCCC3)cc2s1)c1ccccn1	-85.6% (inactive)
COc1ccc(N(C(=O)c2ccco2)S(=O)(=O)c2ccccc2)cc1	-19.2% (inactive)
COC(=O)C1=C(C(=O)OC)[C@@H]2N(C)c3ccc(OC)cc3[C@@]23C[C@@H](C(=O)OC)N(C(=O)c2cccs2)C3=N1	-29.4% [at 20 µM] (inactive)
O=C(CN(C(=O)CCC(=O)Nc1nccs1)c1ccc2c(c1)OCO2)NCc1ccc(F)cc1	-0.7% (inactive)
O=C(N/N=C/c1ccccn1)c1ccc(NC(=O)c2cccc([N+](=O)[O-])c2)cc1	-28.7% (inactive)
CN(C)CCCNC(=S)NCCNc1nc2cc3c(cc2cc1C#N)OCO3	0.9% (inactive)
CCOC(=O)c1c(N)sc(C(O)(C(F)(F)F)C(F)(F)F)c1-c1ccc(F)cc1	-27.6% (inactive)
COc1cc2c(c(OC)c1OC)-c1c(cc3c(c1OC)OCO3)[C@@H](OC(C)=O)[C@H](C)[C@H](C)C2	20.4% (inactive)
Cc1sc2c(c1C)C(=O)NC(c1cccc(O)c1)N2 (stereo not drawn)	9.3% (inactive)
O=C(NCCc1nnc2ccc(N3CCCCCC3)nn12)c1ccccc1	-2.6% (inactive)
Cc1ccc(NS(=O)(=O)c2cccc3cccnc23)c(Br)c1	-14.5% (inactive)
Cc1ccc(N=Nc2ccc(O)c3ncccc23)cc1	-2.4% (inactive)
CCn1c(SCC(=O)NC2CCCCC2)nnc1-c1ccco1	-10.6% (inactive)
COc1ccccc1N1CCN(Cc2cc(Br)c(O)c3ncccc23)CC1	63.3% (active)
CC(C)NC(=S)n1cc(C(=O)c2cc(Cl)cc(Cl)c2O)cn1	-10% (inactive)
COc1cc(/C=C/c2ccc3c(Br)cc(Br)c(O)c3n2)ccc1O	57.8% (active)
N#Cc1c(C(F)(F)F)cc(-c2ccc(Cl)c(Cl)c2)nc1SCCN1CCOCC1	-29.4% (inactive)

SMILES	inhibition
Cc1ccc(CN(C(=O)Cn2nnc3ccccc32)C(C(=O)NCc2ccco2)c2cccs2)cc1 (stereo not drawn)	17.9% (inactive)
Nc1nc2sc3c(c2c(=O)s1)CCCC3	-49.8% (inactive)
Cc1c(N=c2scc(-c3ccccc3)n2C)c(=O)n(-c2ccccc2)n1C	16.6% (inactive)
O=[N+]([O-])c1ccccc1OC/C(=N\O)c1ccccc1	13.6% (inactive)
CC(=O)OCCNc1cc(SC(C)C)c2nonc2c1[N+](=O)[O-]	-32.5% (inactive)
CN(Cc1cnn(-c2ccccc2)c1)C(=O)C1CCC(=O)N(C2CC2)C1 (stereo not drawn)	9.1% (inactive)
O=C(CSc1ccc2nnc(-c3ccccn3)n2n1)NCc1ccco1	-19.3% (inactive)
CCOC(=O)/C(C#N)=C\c1ccco1	-16.4% (inactive)
O=C(CSC1=NC(=O)C(c2ccccc2)C(=O)N1)Nc1cccc(Cl)c1 (stereo not drawn)	-48.8% (inactive)
CC(C)C(=O)OCC(=O)NCc1ccccc1Cl	-7.3% (inactive)
C/C(=N\NC(N)=S)c1ccccc1	11.9% (inactive)
O=C(NNc1ccccn1)C(c1ccccc1)c1ccccc1	11.4% (inactive)
CC1CCN(C(=O)COc2ccc3ccccc3c2Br)CC1	-12.2% (inactive)
COc1ccc(C[C@@H]2CN3C(=NC[C@@H]3C)N2C[C@H](C)NC(=O)c2ccc(C)c(Br)c2)cc1	40% (inactive)
CCCC1=C(C(=O)OCC)C(c2c(C)nn(-c3ccccc3)c2Cl)C(C#N)=C(N)O1 (stereo not drawn)	-61.5% (inactive)
C#CCOCCOCCOCCNc1nc(N2CCN(C(=O)[C@H](Cc3cc4ccccc4[nH]3)n3cc([C@@H](N)Cc4ccc(O)cc4)nn3)CC2)nc(N2CCN(C(=O)[C@H](Cc3cc4ccccc4[nH]3)n3cc([C@@H](N)CC(C)C)nn3)CC2)n1	51.3% (active)
O=C(NC1CC2CCCC(C1)N2Cc1ccc(F)cc1)c1ccc(F)cc1 (stereo not drawn)	13.6% [at 20 µM] (inactive)
CCNC(=S)N=Nc1c(O)n(Cc2ccc(Cl)cc2)c2ccccc12	-4.3% (inactive)
CC(C)C(C(=O)NC(C)(C)C)N1C(=O)c2ccccc2C1=O (stereo not drawn)	-6.7% (inactive)
Oc1[nH]c2ccc(Br)cc2c1N=NC(=S)N1CCOCC1	49.6% (inactive)
COc1cc(-c2[nH]ncc2CN2CCN(Cc3cccs3)CC2)cc(OC)c1OC	-18.5% (inactive)
